Sequences and labels used below:
B1: ENSMUSG00000031028.188|Tub (ssRNA)
RNA: GGGAGUUCUACAGUCCGACGAUCGCUUCGAUAUCCGCAUGCUAUUAAUGGCAGAGUUGAGAACCUCAAAUUCUUUUGUUCCUACUGUUGCCCAGAAACUAGACUCUCUGACCUGCUAGGGUCUAUUCUGCAUGUCCUUUCUCUUCCCAGUUCCAGAGAUGAAACCCCUCCGAGUUAAUGUAUAAGGUUGGAAACCUUUCAGUAGGGAAUCAGGCAGUUCCCUGUUGAAAGUUGUCUGAGUUUUUGCACACCAUUCUGAUCUGAUGUGGCCUGUGCCUGGCUCCUCUAUGAGGACUUCGAGCUGCUCUUGCGGUCGCACUAGUGUGGAAUUCUCGGGUGUCAAGG
B2: ENSMUSG00000029028.242|Lrrc47 (ssRNA)
RNA: GGGAGUUCUACAGUCCGACGAUCGCUUCGAUAUCCGCAUGCUAGUCAGAACUAGUGAAGCUCCAGGCUCCUCGUGGCAGACCCUGGACAACGCUGGUAGCUGUUCUCCAUGAGACACGGCUGCUCACAGGUCCCUUUGAGUGGCUGUGGCAAGUACUCACCUACUAAGUGUUUAGGGUGGAGCUAUCCUGUGCUCACCCUGUCUCCCCCCAGUUCCUGCUGUUCCCUCCAGCCCAGCCCAGCCCAGGUGUGAGAUUCAUUGAGAUUUUUGAAACUGUUUUUACAGAUUCAAGCAGAACGCCUCCUCUUGCGGUCGCACUAGUGUGGAAUUCUCGGGUGUCAAGG
B3: ENSMUSG00000058297.76|Spock2 (ssRNA)
RNA: GGGAGUUCUACAGUCCGACGAUCGCUUCGAUAUCCGCAUGCUACUGAUCCUGCCCCUCAGCCCAACACCUGGAAUCCCUGCCCUGCCUAAUCAGCCCUACCCCAUCCUGCCUUUCUUCCUUCCUCUUCUGAGGCCAGGGAGAGGGAGGGAGGGCAGGCAGCUGAAAGCUGAGCGUCCUCCCCAAAUUGGGCUGAUUUGAUAUGAAAGCCCCACCACGGUCUUGUGGUGAUGAGGCAGGACCUGUACACACAGCAAGGCUUACUAUCCGUCUCCUGACAUCCGAAGAGCUCGUCGCAGGUGUGUCUCUUGCGGUCGCACUAGUGUGGAAUUCUCGGGUGUCAAGG
B4: ENSMUSG00000061578.198|Ksr2 (ssRNA)
RNA: GGGAGUUCUACAGUCCGACGAUCGCUUCGAUAUCCGCAUGCUAGGCACAGAGUGAAUGGGAAGGAGAGCCCUGAGGUCACUGGUCCACAUGCCCAAAGCCAUGCCCCCCAGUGAUCAGACCUGACACAAGAGGCAAAGCUGUCCCUAAGCAGAGAAUUAGCAGGGUUAGCCAGACAGCAAAAUCCAUGUAAACAUACAAAACCACCCCCCCUUUUUGAGUGGCCCUAUUGGAUGUACACACUAGGACCAAGCACGGGUCCAAAGCAGGAAGACUGAUUGACAGUAGUCACACUUCUAGAGAGACUCUUGCGGUCGCACUAGUGUGGAAUUCUCGGGUGUCAAGG
B5: ENSMUSG00000022095.7|Fam160b2|99:103 (ssRNA)
RNA: GGGAGUUCUACAGUCCGACGAUCGCUUCGAUAUCCGCAUGCUAGUCAAGUUUCCCCCACACGGUCCUUACCUGAACUUCUCUCCACCUCCAGAAGGGCAAGUCUGAGCCAGGAGCAUGACGGGUGGGGGAAGAUUCCUGCCACACAACUUCUGCCCACGGGCAGUCUCCUGCCUGGCCAUGCUGCCACUCUGUCCUCCAUGCCGGGGACUUCAGCUGCAGGACACCUCACCUGUUGACCCCACGAGCUGAGGUUUCAAGGAGGUGCUGGCUCCUAAGGCAGUGGUAUUCUUGGAGCCUUUUAGCUCUUGCGGUCGCACUAGUGUGGAAUUCUCGGGUGUCAAGG
B6: ENSMUSG00000004113.285|Cacna1b (ssRNA)
RNA: GGGAGUUCUACAGUCCGACGAUCGCUUCGAUAUCCGCAUGCUAUGGCUGCUUUGCAAAGGGAAAACCCAUGCUCAGGAAGGUGUUCAGUGUGCACAGAUAGCUGGGAGGCCACGAGAGAAAGGUUGCACACAGACAGGCAGGCACUCCUUGGUGUGGUCUCUCUGUUUUGAAACUUCUGAUGACUUCUUGGUGGCUUGUUGUCUUCUACCCCAUGUUUCUCACAGGAUCUGUGUGUGUGUGUGUGUGUGUGUGUGUGUGUGUGUGUGUGUGUGUUAGCAUGUGUGUAUUAGCGUGUGUGAGUGCUCUUGCGGUCGCACUAGUGUGGAAUUCUCGGGUGUCAAGG
B7: ENSMUSG00000004113.284|Cacna1b (ssRNA)
RNA: GGGAGUUCUACAGUCCGACGAUCGCUUCGAUAUCCGCAUGCUAACCUCAUGGCUGCUUUGCAAAGGGAAAACCCAUGCUCAGGAAGGUGUUCAGUGUGCACAGAUAGCUGGGAGGCCACGAGAGAAAGGUUGCACACAGACAGGCAGGCACUCCUUGGUGUGGUCUCUCUGUUUUGAAACUUCUGAUGACUUCUUGGUGGCUUGUUGUCUUCUACCCCAUGUUUCUCACAGGAUCUGUGUGUGUGUGUGUGUGUGUGUGUGUGUGUGUGUGUGUGUGUGUUAGCAUGUGUGUAUUAGCGUGUGCUCUUGCGGUCGCACUAGUGUGGAAUUCUCGGGUGUCAAGG
B8: ENSMUSG00000004113.287|Cacna1b (ssRNA)
RNA: GGGAGUUCUACAGUCCGACGAUCGCUUCGAUAUCCGCAUGCUAAAAGGGAAAACCCAUGCUCAGGAAGGUGUUCAGUGUGCACAGAUAGCUGGGAGGCCACGAGAGAAAGGUUGCACACAGACAGGCAGGCACUCCUUGGUGUGGUCUCUCUGUUUUGAAACUUCUGAUGACUUCUUGGUGGCUUGUUGUCUUCUACCCCAUGUUUCUCACAGGAUCUGUGUGUGUGUGUGUGUGUGUGUGUGUGUGUGUGUGUGUGUGUGUUAGCAUGUGUGUAUUAGCGUGUGUGAGUGUGUGAGCAUGCACUCUUGCGGUCGCACUAGUGUGGAAUUCUCGGGUGUCAAGG
B9: ENSMUSG00000004113.288|Cacna1b (ssRNA)
RNA: GGGAGUUCUACAGUCCGACGAUCGCUUCGAUAUCCGCAUGCUAAAAACCCAUGCUCAGGAAGGUGUUCAGUGUGCACAGAUAGCUGGGAGGCCACGAGAGAAAGGUUGCACACAGACAGGCAGGCACUCCUUGGUGUGGUCUCUCUGUUUUGAAACUUCUGAUGACUUCUUGGUGGCUUGUUGUCUUCUACCCCAUGUUUCUCACAGGAUCUGUGUGUGUGUGUGUGUGUGUGUGUGUGUGUGUGUGUGUGUGUGUUAGCAUGUGUGUAUUAGCGUGUGUGAGUGUGUGAGCAUGCACGAGUCCUCUUGCGGUCGCACUAGUGUGGAAUUCUCGGGUGUCAAGG
B10: ENSMUSG00000004113.289|Cacna1b (ssRNA)
RNA: GGGAGUUCUACAGUCCGACGAUCGCUUCGAUAUCCGCAUGCUACAUGCUCAGGAAGGUGUUCAGUGUGCACAGAUAGCUGGGAGGCCACGAGAGAAAGGUUGCACACAGACAGGCAGGCACUCCUUGGUGUGGUCUCUCUGUUUUGAAACUUCUGAUGACUUCUUGGUGGCUUGUUGUCUUCUACCCCAUGUUUCUCACAGGAUCUGUGUGUGUGUGUGUGUGUGUGUGUGUGUGUGUGUGUGUGUGUGUUAGCAUGUGUGUAUUAGCGUGUGUGAGUGUGUGAGCAUGCACGAGUCAUAGGACUCUUGCGGUCGCACUAGUGUGGAAUUCUCGGGUGUCAAGG
B11: ENSMUSG00000004113.286|Cacna1b (ssRNA)
RNA: GGGAGUUCUACAGUCCGACGAUCGCUUCGAUAUCCGCAUGCUACUUUGCAAAGGGAAAACCCAUGCUCAGGAAGGUGUUCAGUGUGCACAGAUAGCUGGGAGGCCACGAGAGAAAGGUUGCACACAGACAGGCAGGCACUCCUUGGUGUGGUCUCUCUGUUUUGAAACUUCUGAUGACUUCUUGGUGGCUUGUUGUCUUCUACCCCAUGUUUCUCACAGGAUCUGUGUGUGUGUGUGUGUGUGUGUGUGUGUGUGUGUGUGUGUGUGUUAGCAUGUGUGUAUUAGCGUGUGUGAGUGUGUGAGCUCUUGCGGUCGCACUAGUGUGGAAUUCUCGGGUGUCAAGG

Whole data set: some 9,900 sequences, median “r (bound/input frequency ratio)” near 0.7, cut for the highest 2% near 6.5. Shown is part of a subset that was picked to be rich in the highest values.

In the experiment the target is TDP-43 (Homo sapiens, UniProt Q13148 1-414). Kind of experiment: RNA Bind-n-Seq with designed 260-mer pool; 25 mM Tris-HCl, 150 mM KCl, 3 mM MgCl2, BSA (printed 500 mg/mL), 20 units/mL SUPERase IN; pH not stated; 500 nM RNA pool, 1 h, 4 C; TDP-43 5, 50, 500 nM; high values mean tight binding. To be noted: protein: recombinant; tags: SBP (GST cleaved off with PreScission; pGEX-GST-SBP). A digest of the protocol: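 Binding (R) is the ratio of each oligo's mapped-read-normalized abundance in the bound fraction to its abundance in the input. To obtain it, SBP-tagged recombinant TDP-43 (5, 50 or 500 nM) on streptavidin beads was incubated with 500 nM of an in vitro-transcribed 260-nt 3′ UTR oligo pool for 1 h at 4 °C in 25 mM Tris-HCl, 150 mM KCl, 3 mM MgCl2, BSA and SUPERase IN. The RNA retained after washing was released with biotin, then reverse transcribed, amplified by PCR and sequenced.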
Chain of TDP-43 (Q13148 whole entry): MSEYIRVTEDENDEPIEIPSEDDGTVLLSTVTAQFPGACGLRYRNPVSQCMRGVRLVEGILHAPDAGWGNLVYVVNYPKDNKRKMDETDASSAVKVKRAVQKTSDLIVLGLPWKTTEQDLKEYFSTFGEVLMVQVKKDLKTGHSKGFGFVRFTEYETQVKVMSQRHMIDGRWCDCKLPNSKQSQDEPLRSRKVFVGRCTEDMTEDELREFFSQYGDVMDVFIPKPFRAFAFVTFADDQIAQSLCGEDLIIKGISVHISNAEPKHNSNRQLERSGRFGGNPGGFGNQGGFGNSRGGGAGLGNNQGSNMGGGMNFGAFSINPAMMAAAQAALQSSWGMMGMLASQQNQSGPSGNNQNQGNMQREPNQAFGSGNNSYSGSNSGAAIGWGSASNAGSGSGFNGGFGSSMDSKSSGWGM
Consider B1, for which the binding signal was 1.12 R (bound/input frequency ratio).
The same measure for B2: 0.479 R (bound/input frequency ratio).
For the molecule B3, the binding signal was 0.827 R (bound/input frequency ratio).
With B4, the binding signal is 1.41 R (bound/input frequency ratio).
B5: the binding signal is 0.238 R (bound/input frequency ratio).
Regarding B6, the binding signal was 7.91 R (bound/input frequency ratio).
On to B7, for which the binding signal is 6.3 R (bound/input frequency ratio).
As for B8, the binding signal was 5.32 R (bound/input frequency ratio).
The figure for B9 is 7.06 R (bound/input frequency ratio); for B10 it is 5.06 R (bound/input frequency ratio).
The same measure for B11: 6.11 R (bound/input frequency ratio).

The values above are taken from paper PMC12864922, “TDP-43 directly inhibits mRNA accumulation in neurites through modulation of mRNA stability”.
